High-throughput results as filed in PubChem.
Compounds with a hit are over-represented: about 19% of the library has one in this group of screens.
IL1B secr inh = qHTS for Inhibitors of Inflammasome Signaling: IL-1-beta AlphaLISA Primary Screen. activity change, % at 57.5 µM. THP-1 LPS/ATP IL-1B secretion, AlphaLISA, 16 h; stronger effect = lower value. AID 743279, 2014. 4.7% of 360,000 active; in the data active means activity change below about -50%; inconclusive means mostly about -30% to -49%
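THP-1 cells pretreated 1 hr with compounds (up to 57.5 uM final), then stimulated with LPS (250 ng/mL final) plus ATP (1.25 mM final); secreted IL-1B measured by AlphaLISA after 16 hr, decreased signal indicating inhibition.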
HT1080 IDH1KD tx = qHTS for induction of synthetic lethality in tumor cells producing 2HG: qHTS for the HT-1080-IDH1KD cell line. AID 686971, 2013. Potency, µM (doses to about 46.1 µM), usual class: cytotoxic. 2% of 360,000 active. HT-1080 IDH1 knockdown viability, ATP luminescence, 48 h
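Knockdown cells (IDH1KD HT-1080) received compounds 2 h after plating at 750 cells/well and were kept 48 h at 37 °C in 5% FBS RPMI. A CellTiter-Glo luminescence read gave % activity for curve fitting.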
DT40 TDP1 no CPT = qHTS for Inhibitors of human tyrosyl-DNA phosphodiesterase 1 (TDP1): qHTS in cells in absence of CPT; DT40 Tdp1-/- hTDP1 cells, no CPT, ATP luminescence, 48 h; Potency, µM (series often up to 46.2 µM), usual class: inhibitors; 15% of 420,000 active; AID 686978, 2013; further: nearly all actives have a fitted effect of over 55% in size
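Chicken DT40 Tdp1-/- cells stably complemented with human TDP1 were seeded at 400 cells/well with DMSO in place of 20 nM camptothecin. After compound pinning, cells grew at least 48 hr at 37 °C; viability read by CellTiter-Glo luminescence.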
HT1080NT lethal = qHTS for induction of synthetic lethality in tumor cells producing 2HG: qHTS for the HT-1080-NT fibrosarcoma cell line. 1.6% of 360,000 active. HT-1080-NT fibrosarcoma viability, CellTiter-Glo ATP luminescence, 48 h. AID 686970, 2013. Potency, µM (top dose mostly 46.1 µM), actives largely listed as cytotoxic;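 further: NT is the 2HG producing partner of a matched IDH1 knockdown line; nearly all actives have a fitted effect of over 55% in size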
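750 cells/well, RPMI + 5% FBS; 2 h settle, compound pin-transfer, 48 h at 37 degrees C. CellTiter-Glo 10 min RT, luminescence. Normalized to DMSO and media-only wells.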
DT40 TDP1 CPT = qHTS for Inhibitors of human tyrosyl-DNA phosphodiesterase 1 (TDP1): qHTS in cells in presence of CPT; chicken DT40 Tdp1-/-;hTDP1 cells + 20 nM CPT, ATP luminescence, 48 h; Potency, µM (titrated, usually from 46.2 µM), usual class: inhibitors; 12% of 420,000 active; AID 686979, 2013; further: nearly all actives have a fitted effect of over 55% in size
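Chicken DT40 Tdp1-/- cells complemented with human TDP1, 400 cells/well, exposed to compounds plus 20 nM camptothecin for at least 48 h at 37 C; viability read as ATP content by CellTiter-Glo luminescence.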
A number is an active result; . = inactive; ? = inconclusive; / = no result shown; [ ] = another dose, or the depositor's remark. Unless noted, the call rests on the fitted dose curve; in most records, active means well fitted curve in the direction sought with a large enough effect; inconclusive means small, poorly fitted or top-dose-only effect, or another doubt; inactive means no such curve, though single readings can be large; an effect the other way counts as inactive or inconclusive.

SMILES	IL1B secr inh	HT1080 IDH1KD tx	DT40 TDP1 no CPT	HT1080NT lethal	DT40 TDP1 CPT
COc1ccc(Nc2c3c(nc4ccccc24)CCCC3)cc1OC	.	?	?	?	?
Cc1cccc(N(CC(=O)NCCc2ccccc2)C(=O)CCC(=O)Nc2ccccn2)c1C	.	.	?	.	.
Cc1ccc(C(=O)Nc2sc3c(c2C(=O)O)CCC(C)C3)o1 (stereo unspecified)	.	?	20.6µM	?	?
CC(C)COC(=O)Cn1nnc2sc(-c3ccccc3)cc2c1=O	/	/	.	/	.
COc1ccc(C(CNC(=O)COc2ccc(Br)cc2F)N2CCCC2)cc1 (stereo unspecified)	?	.	.	.	.
CCN(CC)CCCN(C(=O)c1ccco1)c1nc(-c2ccc(C)cc2)cs1	-85.3	?	?	?	18.4µM
O=C(NC1CCN(Cc2ccc(Cl)cc2Cl)CC1)c1ccccc1	-50.1	.	18.4µM	.	20.6µM
Cc1cccc(N2CCN(C(=O)C3CCN(c4ncnc5c4nc4n5CCCCC4)CC3)CC2C)c1 (stereo unspecified)	?	?	4.6µM	?	6.5µM
N#CCCN(Cc1ccccc1)C(=O)c1nccnc1C(=O)O	.	.	.	.	.
COc1ccc(-c2nnc(SCC(=O)NC(=O)Cc3ccccc3)n2C)cc1	.	.	.	.	.
CCCN(CCC)CCNC(=O)Cn1cnc2sc(C)c(S(=O)(=O)N3CCN(c4ccccc4OC)CC3)c2c1=O	/	/	14.6µM	/	?
CCCCN(C=O)c1c(CC)nc2ccc(C(=O)NCCc3ccccn3)cn12	.	.	.	.	.
Fc1ccccc1/C=N/Nc1ncnc2ccccc12	.	?	15µM	.	6.5µM
Cc1noc(C)c1C(=O)N1CCC1(C)C(=O)NS(=O)(=O)c1cccc(F)c1 (stereo unspecified)	.	.	.	.	.
CCS(=O)(=O)NCCCc1ccccc1	.	.	?	.	20.6µM
Cc1ccc(C)c2[nH]c(=O)c(CN(CC3CCCO3)S(=O)(=O)c3ccc4c(c3)OCCO4)cc12 (stereo unspecified)	.	.	16µM	.	?
CC(Oc1ccc(O)cc1)(P(=O)(O)O)P(=O)(O)O	/	/	.	/	.
CCOC(=O)c1c(C)[nH]c(C(=O)OCC(=O)NCc2ccco2)c1C	.	.	23.1µM	.	18.4µM
Cc1ccc(OC(=O)CSc2nnc(-c3ccc4c(c3)OCO4)o2)c(C)c1	/	/	.	/	.
O=C(O)c1cccnc1SC1CC(=O)N(CCc2ccccc2)C1=O (stereo unspecified)	.	.	.	.[9.24 µM]	.
CCc1nc2ccc(C(=O)NCCc3ccccn3)cn2c1N(CC)Cc1cccc(Br)c1	.	?	9.2µM	?	8.2µM
c1ccc2c(c1)CCc1ccccc1C2=C1CCNCC1	-66	.	13µM	.	15µM
COc1ccccc1C/C(N)=N/OC(=O)c1ccc(C)c([N+](=O)[O-])c1	.	10µM	?	.[9.24 µM]	?
CCCNC(=O)C1(C)CCCN(Cc2ccc(C(=O)OCC)o2)C1 (stereo unspecified)	.	.	?	.	?
O=C(Nc1ccc(C(=O)Nc2ccccc2Cl)cc1)c1cccnc1	.	5.8µM	.	8.2µM	.
SMILES	IL1B secr inh	HT1080 IDH1KD tx	DT40 TDP1 no CPT	HT1080NT lethal	DT40 TDP1 CPT
O=C(NC1CCCCC1)C(c1cccs1)N(C(=O)C(F)(F)F)c1ccccc1 (stereo unspecified)	.	.	.	.	?
CCOc1ccc(N(CC(=O)Nc2ccc(OC)cc2OC)S(=O)(=O)c2c(C)[nH]c(=O)[nH]c2=O)cc1	.	.	.	.	.
CCOC(=O)c1sc(CS(=O)(=O)c2ccc(Cl)cc2)nc1C	.	.	?	.	.
Cc1ccc2[nH]c(=O)c3cc(C(=O)NCCC(C)C)sc3c2c1	.	.	?	?	?
Cc1cccc(Nc2nnc(SCC(=O)Nc3cccc(S(=O)(=O)N4CCCCC4)c3)s2)c1	.	.	23.1µM	.	23.1µM
CN1CCN(c2ccc(S(=O)(=O)N3CCCCC3)cc2NC(=O)COc2ccc(F)cc2)CC1	?	.	?	.	?
CC(C)C(=O)Nc1nnc(S(=O)(=O)N(C)Cc2ccc(F)cc2)s1	/	/	.	/	.
CN(Cc1cccnc1)C(=O)Cc1ccc(NS(=O)(=O)c2cccc(C(F)(F)F)c2)cc1	.	.	?	.	.
Cn1c(CCCNC(=O)c2ccco2)nc2ccccc21	.	.	.	.	.
CCOC(=O)C1CCCN(C(=S)Nc2cccc(Cl)c2)C1 (stereo unspecified)	.	.	.	.	.
Cc1cc(S(=O)(=O)N2CCN(c3ccccc3F)CC2)ccc1-n1cnnn1	-53	.	?	.	?
O=C(Nc1cccc(NC(=O)c2ncn[nH]2)c1)c1cccc(Cl)c1	.	.	.	.	.
COc1ccc(NC(=O)c2sccc2SCc2cccc(C(F)(F)F)c2)cc1	.	8.91µM	?	?	?
C=CCCC(=O)Nc1nc(C)c(-c2csc(Nc3cccc(OC)c3)n2)s1	.	.	16µM	.	16µM
COc1ccc(S(=O)(=O)N2CCCC2CNC(=O)C(=O)NCc2cccs2)cc1 (stereo unspecified)	.	.	?	.	?
Ic1ccc(Nc2nc(NCCN3CCOCC3)nc(N3CCOCC3)n2)cc1	/	/	2.8µM	/	5µM
Cc1c(C(=O)NCC(C)C)sc2nc(-c3ccc(F)cc3)cn12	.	.	.	.	.
C=CCNC(=S)NNC(=O)COc1cccc(Cl)c1	.	?	?	?	.
CCOc1ccc(S(=O)(=O)NCc2ccccc2OC)cc1	.	.	.	.	.
Cc1snc(S(=O)(=O)/C(C#N)=N/Nc2cccc(C(F)(F)F)c2)c1C#N	.	.	?	.	16µM
CCS(=O)(=O)NCCCCc1ccccc1	?	.	.	.	.
COc1ccc(-c2noc(CSc3nnc(-c4ccc(Cl)cc4)n3C)n2)cc1OC	/	/	16µM	/	?
CN(C(=O)c1ccc(NC(=O)Cc2cccc(NC(=O)C3CCCN(C(=O)C4CCCC4)C3)c2)cc1)C1CCCC1 (stereo unspecified)	.	.	?	.	20.6µM
CCCCSCCCNC(=O)CCCN1C(=O)c2ccccc2Sc2ncccc21	.	.	16.4µM	.	?
N=C(N)SCCc1cccc(CCSC(=N)N)c1	.	.	16µM	.	16µM
Cc1ccc(S(=O)(=O)/C=C/C#N)cc1	/	/	0.65µM	/	1.3µM
COc1ccc(C2CC(=O)c3c([nH]c(C(=O)OC4CCCC4)c3C)C2)cc1OC (stereo unspecified)	/	/	.	/	.
COc1ccc(C2CC(=O)C3=C(C2)NC(C)=C(C(=O)Nc2ccccc2C)C3c2coc3ccc(C)cc3c2=O)cc1OC (stereo unspecified)	.	?	?	.	21µM
c1ccc(-c2ccccc2OCCCN2CCOCC2)cc1	.	.	.	.	.
Nn1cnnc1N/N=C/c1ccc(Cl)c([N+](=O)[O-])c1	.	20.6µM	.	?	.
